BH1578 lux ind: quorum light induction in luxS cqsA deficient V. cholerae. 0.16% of 350,000 active. activation, % at 18.7 µM. V. cholerae BH1578 lux reporter, luminescence, 6 h; in the data active means activation mostly above about 9.7%, no sharp cut-off
Mtb BioA inh: inhibitors of Mycobacterium tuberculosis BioA enzyme; purified M. tuberculosis BioA enzyme, plate reader; inhibition, % at 9.99 µM; 0.096% of 360,000 active; AID 602481; in the data active means inhibition above about 40%
Mtb FBA inh: Mtb fructose-bisphosphate aldolase inhibition; purified M. tuberculosis FBA, fluorescence read-out; inhibition, % at 1 µM; 2.3% of 360,000 active
Target sequence (P9WQA3 whole entry, looked up): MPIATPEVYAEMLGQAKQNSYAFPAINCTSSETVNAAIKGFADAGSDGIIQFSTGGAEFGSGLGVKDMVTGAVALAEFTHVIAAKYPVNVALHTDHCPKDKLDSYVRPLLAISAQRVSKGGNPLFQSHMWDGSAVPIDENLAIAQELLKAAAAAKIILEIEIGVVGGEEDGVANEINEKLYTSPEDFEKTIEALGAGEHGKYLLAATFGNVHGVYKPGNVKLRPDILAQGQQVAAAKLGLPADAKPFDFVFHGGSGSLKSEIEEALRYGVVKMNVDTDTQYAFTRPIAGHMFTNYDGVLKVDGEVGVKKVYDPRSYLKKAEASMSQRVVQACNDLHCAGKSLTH
GDH-TPI counter-1: GDH-TPI coupled enzyme inhibition counter-screen. GDH-TPI coupled enzyme counterscreen, NADH absorbance. inhibition, % at 4.8 µM. 1.2% of 360,000 active. AID 588335; in the data active means inhibition above about 30%
Mtb FBA inh conf: Mtb FBA inhibition, confirmed | shares compounds with Mtb FBA inh | purified M. tuberculosis FBA, fluorescence read-out | inhibition, % at 1 µM | 78% of 5,600 active
GDH-TPI counter-2: inhibits GDH-TPI coupling enzymes, flagging Mtb FBA hits; shares compounds with Mtb FBA inh; GDH-TPI coupled enzyme counterscreen, fluorescence; inhibition, % at 1 µM; 81% of 5,600 active; in the data active means inhibition above about 10%
GDH-TPI dose: counter-screen for M. tuberculosis FBA inhibitors: GDH-TPI dose response; IC50, µM; shares compounds with Mtb FBA inh; GDH-TPI coupled enzyme assay, fluorescence, artifact counterscreen; AID 652145; 79% of 170 active; call rule not given here
A number is an active result. Sampled rows, rich in hits. Any-hit rate of the full collection: about 3%. Unless noted, no stated cut-off is given here; in the data, active means inhibition above about 27%; inactive means the rest.

What do the screens show for `C[C@H](CO)N1C[C@H](C)[C@H](CN(C)S(=O)(=O)c2cccs2)OCCCC[C@H](C)Oc2ccc(NC(=O)Nc3ccccc3)cc2C1=O`?
Mtb BioA inh: inactive

Results for CC(C)CNC(=S)N(CCN(C)C)Cc1cc2cc3c(cc2[nH]c1=O)OCCO3 ?
BH1578 lux ind: inactive; Mtb BioA inh: inactive; Mtb FBA inh: 27.4; GDH-TPI counter-1: inactive; Mtb FBA inh conf: 44.7; GDH-TPI counter-2: 38.6

Results for Cc1cc(C)cc(-n2c(=O)c3ccccc3n(CC(=O)NCC3CCCO3)c2=O)c1 (stereo unspecified) ?
BH1578 lux ind: inactive; Mtb BioA inh: inactive; Mtb FBA inh: inactive; GDH-TPI counter-1: inactive

How did CCC1CCCCN1Cc1c(O)ccc2c(=O)c(-c3ccccc3)coc12 (stereo unspecified) do in these assays?
BH1578 lux ind: inactive; Mtb BioA inh: inactive; Mtb FBA inh: 54.5; GDH-TPI counter-1: inactive; Mtb FBA inh conf: 41.4; GDH-TPI counter-2: 32.5

What do the screens show for `Cc1[nH]n2c(=O)c3c(nc2c1-c1ccccc1)CCC3`?
BH1578 lux ind: inactive; Mtb BioA inh: inactive; Mtb FBA inh: 28; GDH-TPI counter-1: inactive; Mtb FBA inh conf: 131; GDH-TPI counter-2: 97

What do the screens show for `CC(C)c1cn(CC[C@H]2CC[C@@H](NC(=O)C3CCCCC3)[C@H](CO)O2)nn1`?
Mtb BioA inh: inactive

Results for COC(=O)c1ccc(COC(=O)CSCC(=O)Nc2ccc(C)cc2C)cc1 ?
BH1578 lux ind: inactive; Mtb BioA inh: inactive; Mtb FBA inh: inactive; GDH-TPI counter-1: inactive

What do the screens show for `CCC(=O)c1ccc(/C=C/c2nc3ccccc3n2C)o1`?
BH1578 lux ind: inactive; Mtb FBA inh: 83.4; GDH-TPI counter-1: inactive; Mtb FBA inh conf: inactive; GDH-TPI counter-2: inactive

Results for CCn1cc(C2C(C(=O)Nc3cc(C)ccn3)=C(C)NC3=C2C(=O)CC(C)(C)C3)c(C)n1 (stereo unspecified) ?
BH1578 lux ind: inactive; Mtb FBA inh: 52; GDH-TPI counter-1: inactive; Mtb FBA inh conf: 104; GDH-TPI counter-2: 85

How did Cn1ccc(C(=O)N/N=C/c2cccnc2)n1 do in these assays?
BH1578 lux ind: inactive; Mtb BioA inh: inactive; Mtb FBA inh: inactive; GDH-TPI counter-1: inactive

What do the screens show for `COC(=O)C[C@H]1CC[C@H](NS(=O)(=O)c2ccc(OC)cc2)[C@@H](CO)O1`?
Mtb BioA inh: inactive

Results for COCCn1nnnc1C(c1ccccc1OC)N1CCN(c2ccccc2)CC1 (stereo unspecified) ?
BH1578 lux ind: inactive; Mtb BioA inh: inactive; Mtb FBA inh: 40.1; GDH-TPI counter-1: inactive; Mtb FBA inh conf: 60.2; GDH-TPI counter-2: 41.5

Results for Cc1cc(OCC(=O)NC(Cc2ccc(Cl)cc2)C(=O)O)c2c3c(c(=O)oc2c1)CCCC3 (stereo unspecified) ?
BH1578 lux ind: inactive; Mtb BioA inh: inactive; Mtb FBA inh: 70.5; GDH-TPI counter-1: inactive; Mtb FBA inh conf: inactive; GDH-TPI counter-2: inactive

Results for Nc1cc2ccncc2c2ccccc12 ?
BH1578 lux ind: inactive; Mtb BioA inh: inactive; Mtb FBA inh: 102; GDH-TPI counter-1: inactive; Mtb FBA inh conf: active; GDH-TPI counter-2: active

Results for O=C(N/N=C/c1cccn1-c1ccccc1)c1ccncc1 ?
BH1578 lux ind: inactive; Mtb FBA inh: inactive; GDH-TPI counter-1: inactive

How did O=C(Nc1ccc2ccccc2c1)c1cccnc1 do in these assays?
BH1578 lux ind: inactive; Mtb BioA inh: inactive; Mtb FBA inh: inactive; GDH-TPI counter-1: inactive

What do the screens show for `C[C@H](CO)N1C[C@H](C)[C@@H](CN(C)C)Oc2ccc(NC(=O)Nc3ccc(F)cc3)cc2CC1=O`?
Mtb BioA inh: inactive

Results for COC(=O)c1ccc(/C=N/Nc2nc(-c3ccccc3)cs2)cc1 ?
BH1578 lux ind: inactive; Mtb BioA inh: inactive; Mtb FBA inh: inactive; GDH-TPI counter-1: inactive

How did CCC(C)Sc1ccc(-c2nc3ccccn3c2NCc2ccccc2)cc1OC (stereo unspecified) do in these assays?
BH1578 lux ind: inactive; Mtb BioA inh: inactive; Mtb FBA inh: 40.8; GDH-TPI counter-1: inactive; Mtb FBA inh conf: 115.5; GDH-TPI counter-2: 89.8

How did O=C(Nc1ccon1)c1cnc2sccn2c1=O do in these assays?
BH1578 lux ind: inactive; Mtb BioA inh: inactive; Mtb FBA inh: 28; GDH-TPI counter-1: 31; Mtb FBA inh conf: inactive; GDH-TPI counter-2: inactive; GDH-TPI dose: inactive

What do the screens show for `COc1ccc(Cn2nnnc2C(CC(C)C)N2CCN(c3ccccc3)CC2)cc1` (stereo unspecified)?
BH1578 lux ind: inactive; Mtb BioA inh: inactive; Mtb FBA inh: 54.8; GDH-TPI counter-1: inactive; Mtb FBA inh conf: inactive; GDH-TPI counter-2: inactive; GDH-TPI dose: inactive

How did C[C@@H]1CN([C@H](C)CO)C(=O)c2cccc(NC(=O)C3CCCCC3)c2O[C@H]1CN(C)Cc1ccc(-c2ccccc2)cc1 do in these assays?
Mtb BioA inh: inactive

How did O=C1OCCN1C(=O)[C@H]1[C@H](c2ccc([N+](=O)[O-])cc2)C(c2ccccc2)=NN1c1ccc(Br)cc1 do in these assays?
BH1578 lux ind: inactive; Mtb BioA inh: inactive; Mtb FBA inh: inactive; GDH-TPI counter-1: inactive

How did Cc1ccc(-c2nnc(-c3cccs3)o2)cc1 do in these assays?
BH1578 lux ind: inactive; Mtb FBA inh: 54; GDH-TPI counter-1: inactive; Mtb FBA inh conf: 61; GDH-TPI counter-2: 49

How did Cc1ccc(NS(=O)(=O)c2ccc(Br)cc2)nc1 do in these assays?
BH1578 lux ind: inactive; Mtb BioA inh: inactive; Mtb FBA inh: 28; GDH-TPI counter-1: inactive; Mtb FBA inh conf: active; GDH-TPI counter-2: active

What do the screens show for `C[C@@H]1CN([C@H](C)CO)S(=O)(=O)c2ccc(C#CCN(C)C)cc2O[C@H]1CN(C)C(=O)C1CC1`?
Mtb BioA inh: inactive

How did CCOC(=O)C1CCN(C(=O)c2cc3cc4ccc(OC)cc4nc3o2)CC1 do in these assays?
BH1578 lux ind: inactive; Mtb BioA inh: inactive; Mtb FBA inh: 106; GDH-TPI counter-1: inactive; Mtb FBA inh conf: inactive; GDH-TPI counter-2: 17

Results for CCN(C(=O)c1cc2c(=O)n3ccccc3nc2s1)C1CCCCC1 ?
BH1578 lux ind: inactive; Mtb BioA inh: inactive; Mtb FBA inh: 72; GDH-TPI counter-1: inactive; Mtb FBA inh conf: 56; GDH-TPI counter-2: 32

Results for CCN1[C@@H]2Cn3c(ccc(C4=CCCC4)c3=O)[C@H]1[C@@H](C(=O)NC1CCCC1)[C@@H]2CO ?
Mtb BioA inh: inactive

Results for Cc1cc(N2CCCC2)nc2ccc(NC(=S)NC(C)C)cc12 ?
BH1578 lux ind: inactive; Mtb FBA inh: 31; GDH-TPI counter-1: inactive; Mtb FBA inh conf: inactive; GDH-TPI counter-2: 16

How did CC(=O)Nc1ccc2c(CSc3nnc(N)s3)cc(=O)oc2c1 do in these assays?
BH1578 lux ind: inactive; Mtb FBA inh: 27; GDH-TPI counter-1: 42; Mtb FBA inh conf: 78; GDH-TPI counter-2: 67

How did CCSc1nc(-c2ccc(OC)cc2)cc(-c2ccccc2)c1C#N do in these assays?
BH1578 lux ind: inactive; Mtb BioA inh: inactive; Mtb FBA inh: inactive; GDH-TPI counter-1: inactive

Screening results as filed in PubChem.
